Sampled rows, rich in hits. Any-hit rate of the full collection: about 3.5%.
TEAD-YAP inh: TEAD-YAP interaction inhibition, primary screen, TEAD-YAP interaction inhibitor project, luminescence, HEK-TIYL cells | 640,000 compounds, 1.4% hits | AID 1259422, 2018 | inhibition, % at 9.12 µM | TEAD-Gal4/YAP UAS-luciferase luminescence; in the data active = inhibition above about 32%
MITF primary: MITF inhibitors, primary screen, biochemical, AlphaScreen, human; Microphthalmia-associated transcription factor (Homo sapiens), O75030; AlphaScreen MITF homodimerization, bead proximity signal; inhibition, % at 2.6 µM; 650,000 compounds, 0.91% hits; AID 1259374, 2018; in the data active = inhibition above about 50%
GPR151 ag: activators of human GPR151, primary screen, cell-based, PathHunter beta-arrestin, luminescence | 650,000 compounds, 1% hits | G-protein coupled receptor 151 (Homo sapiens), Q8TDV0 | PathHunter beta-arrestin GPR151 cells | activation, % at 11.2 µM; in the data active = activation above about 4.9%
FBW7 act: FBW7 E3 ligase activators, primary screen, biochemical, AlphaScreen, human; F-box/WD repeat-containing protein 7 (Homo sapiens), Q969H0; AlphaScreen FBW7–phospho-cyclin E peptide binding, activator screen; normalized activity (activation), % at 26.1 µM; 650,000 compounds, 0.13% hits; in the data active = normalized activity above about 1.9%;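 also: purified mutant Fbw7 with reduced substrate affinity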
A number is an active result; – = inactive.

SMILES	TEAD-YAP inh	MITF primary	GPR151 ag	FBW7 act
CCN(CC)C(=O)C1CCCN(c2nc(NCCc3ccc(OC)cc3)c3ncn(-c4ccsc4)c3n2)C1 (stereo not drawn)	33	–	–	–
O=C(c1ccncc1)N1CCN(Cc2cccc(Oc3ccccc3)c2)CC1	–	–	–	–
Cc1ccc(NC(=O)c2n[nH]c3ccccc23)cc1	45	–	–	–
CCN(CC)S(=O)(=O)c1ccc2[nH]c3nc(SCc4cccnc4)nnc3c2c1	37	–	–	–
COc1ccc(Nc2nc(N)nc(CN3CCN(c4ccccn4)CC3)n2)cc1	–	–	–	–
COc1cc(C(=O)N/N=C/c2ccc(O)cc2O)cc(OC)c1OC	55	52	–	–
O=[N+]([O-])c1nn(-c2ccc(Cl)cc2)n(O)c1=Nc1ccccc1F	38	–	–	–
Cc1cc(C)n2nc(S(=O)(=O)N3CCC(C(=O)O)CC3)nc2n1	–	–	–	–
Nc1ncc(N=Nc2cc(C(=O)O)cc(C(=O)O)c2)s1	–	61	–	–
CCn1c(SCC(=O)Nc2ccc(NC(=O)C(C)(C)C)cc2)nnc1-c1ccncc1	–	–	–	–
COc1ccccc1C(=O)N1CCN(Cc2ccc3ccccc3c2)CC1	–	–	–	–
CCOC(=O)c1ccc(N2N=C(C)/C(=C\c3ccc(OCc4ccccc4)c(OC)c3)C2=O)cc1	–	–	–	–
CNC(=O)c1ccccc1Nc1nc(Nc2ccc(-n3cnc(N4CCOCC4)n3)cc2)ncc1Cl	–	–	–	–
COc1ccc(N(C)S(=O)(=O)c2cccc3cccnc23)c(OC)c1	39.0	–	–	–
Cc1cc(C)cc(NC(=O)CCN2CCc3ccccc3C2)c1	–	–	–	–
NC(=O)C1CCN(C(=O)c2ccc3c(=O)n(Cc4ccco4)c(SCc4ccccc4Cl)nc3c2)CC1	–	–	–	–
CC(=O)Oc1ccc2occ(C(=O)c3oc(C)nc3C)c2c1	–	–	–	–
O=C1NC(=O)C(=Cc2cc(O)c(O)c(Br)c2)C(=O)N1	–	57.8	–	–
COc1cc(NS(=O)(=O)c2ccc(OC)c(OC)c2)c(OC)cc1Cl	48	–	–	–
O=C(c1ccco1)N(NC(=O)C(O)(c1ccccc1)c1ccccc1)c1cccc(Cl)c1	–	–	–	–
Cc1cc(NC(=O)CSc2nc3ccccc3c(=O)n2CCCN2CCC(C)CC2)n[nH]1	85	–	–	–
CCOC(=O)Cc1n[nH]c(=S)n1Cc1ccco1	–	–	–	–
COc1ccc(C2(C(=O)NC(C)c3nc(-c4cccnc4)n[nH]3)CC2)cc1 (stereo not drawn)	51	–	–	–
COC(=O)C1=C(C)N(c2cccc(OC)c2)C(=O)C1	–	–	–	–
COc1cccc(-c2nc3cc(N)ccc3o2)c1	49	–	–	–
SMILES	TEAD-YAP inh	MITF primary	GPR151 ag	FBW7 act
CCCOc1ccc(/C=N/NS(=O)(=O)c2ccc(Cl)cc2)cc1	–	–	–	–
CCC(C)NC(=O)C12CCC(C)(C(=O)C1)C2(C)C (stereo not drawn)	–	–	–	–
CCOCCOC(=O)c1ccc(NC(=O)COc2ccc(OC)cc2)cc1	–	–	–	–
O=C(CN1CCN(C(c2ccccc2)c2ccccc2)CC1)NCc1cccs1	–	–	–	–
CCN1CCN(C(=O)CCCOc2ccccc2)CC1	43	–	–	–
Cc1ccc(C2=N/C(=C\c3ccccc3OC(=O)c3ccc(Cl)cc3)C(=O)O2)cc1	45	–	–	–
N#Cc1c(-c2cccc([N+](=O)[O-])c2)c(C#N)c(=O)n(N)c1N	–	–	–	–
Cc1nc(C)n(-c2ccc(Nc3nccc(-c4cncc5ccccc45)n3)cc2)n1	81	–	–	–
CCc1ccc2oc(-c3ccc(N)cc3O)nc2c1	69	–	–	–
Cn1cnc(-c2ccccc2Nc2nc(Nc3ccc(N4CCOCC4)cc3)ncc2Cl)n1	33.4	–	–	–
CN1CCN(c2ccc(-c3nc(NCc4cccnc4)c4ncn(-c5ccsc5)c4n3)cc2)CC1	36	–	–	–
CCn1c(SCC(=O)N2CCN(c3ccccc3)CC2)nnc1-c1ccccc1O	34	–	–	–
Cc1cc(C(C#N)c2ccc(Cl)cc2Cl)n2ncnc2n1 (stereo not drawn)	–	–	–	–
Cc1nc2c(C)cccn2c1C(=O)NCc1cccnc1	–	–	–	–
Cc1ccc(-c2ccc(-c3nnc(N)o3)s2)s1	–	–	–	2.3
Cc1ccc(OCC(=O)Nc2ccccn2)cc1	83	–	–	–
NC(=O)C(=O)N/N=C/c1cccc(O)c1O	–	56	–	–

Screening results deposited in PubChem BioAssay by The Scripps Research Institute Molecular Screening Center.
